Results on 11 compounds are retold here after PubChem BioAssay.

A short description of assay [1]: reduction of polyQ htt aggregates in cells – imaging, exon1htt(103Q)mCFP cells, high-content imaging, primary screen (AID 483;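 active = visual image review flags a hit and inhibition of aggregation exceeds 20%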;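 also: compound exposure lasted 3 days before fixation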;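 as to nuclei count: percent of the per-plate median nuclei count of sample wells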). The conditions noted are these: exon1htt(103Q)mCFP cell line, aggregate imaging, at 2 µM; inhibition of aggregation: stronger effect = higher value; nuclei count: measured here: cell count, toxicity.
Assay [2] can be described thus: endothelial E-selectin expression blockers – imaging, HUVEC, immunofluorescence, MLSMR starter and 10KST1 sets, primary screen (AID 487;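 active = visually confirmed hit in the image check and inhibition above 20%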;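 as to inhibition: signal is fraction of cell area covered by stained E-selectin grains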;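 as to nuclei count: 100% = median nuclei count of all wells on the same plate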). The following applies: HUVEC TNFalpha-induced E-selectin immunofluorescence imaging, at 2 µM; inhibition: stronger effect = higher value; nuclei count: measured here: cell number, toxicity.
The nature of assay [3]: Primary imaging screen for DUSP6 inhibitors that restore phospho-Erk in transfected HeLa cells, chemical complementation (AID 609;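 active = compounds giving at least 50% inhibition in the cell-based MKP-3 phosphatase rescue imaging test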;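 as to inhibition: phospho-Erk level distribution per well compared with pooled transfected vehicle control wells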). The conditions noted are these: HeLa MKP-3 transfected, phospho-Erk imaging KS statistic, at 10 µM, cells stimulated with TPA for 15 min.
For assay [4], the target named is Dual specificity protein phosphatase 6 (Homo sapiens) (UniProt Q16828). The description is as above. The following applies: HeLa MKP-3 transfected, phospho-Erk imaging KS statistic; at 10 µM; stronger effect = higher value; cells stimulated with TPA for 15 min.
Sequence of Dual specificity protein phosphatase 6 (Homo sapiens) (Q16828 whole entry, looked up): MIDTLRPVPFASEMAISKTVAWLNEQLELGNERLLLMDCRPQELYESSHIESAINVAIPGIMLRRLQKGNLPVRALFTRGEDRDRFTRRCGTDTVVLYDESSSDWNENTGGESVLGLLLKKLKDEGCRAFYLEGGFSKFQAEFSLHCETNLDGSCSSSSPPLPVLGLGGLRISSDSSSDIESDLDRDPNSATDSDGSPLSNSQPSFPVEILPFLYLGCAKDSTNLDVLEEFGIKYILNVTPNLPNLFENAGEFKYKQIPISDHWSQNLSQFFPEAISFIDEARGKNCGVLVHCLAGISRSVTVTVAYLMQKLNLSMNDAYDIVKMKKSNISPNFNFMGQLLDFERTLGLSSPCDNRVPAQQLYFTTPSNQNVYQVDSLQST
Assay [5] has as its target Voltage-gated potassium channel subunit beta-2 (Rattus norvegicus) (UniProt P62483). Description: inhibitors of rat Kvbeta2 reductase activity – biochemical, NADPH fluorescence, primary screen (AID 622;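 active = fluorescence slope higher than the sample average by over 3 SD, cut at about -0.22 in these data, passing the limit was not always enough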;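 also: slope of raw intensity against log time taken from 70 to 1610 s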). The following applies: recombinant KvBeta, 4-cyanobenzaldehyde reduction, at 10 µM, stronger effect = higher value.
Assay [6] shares this target. Nature of the assay: enhancers of rat Kvbeta2 NADPH turnover – biochemical, NADPH fluorescence, primary screen (AID 623;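 active = NADPH fluorescence slope more negative than the mean of all samples by about 3 SD, 99.7% confidence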;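 also: fluorescence intensity change per second fitted from 20 to 320 s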). The following applies: Recombinant KvBeta, NADPH fluorescence decrease slope, 10 min; at 10 µM; stronger effect = lower value.
The target in assay [7] is Alpha-2C adrenergic receptor (Homo sapiens) (UniProt P18825). Nature of the assay: compounds altering alpha2C-coupled GIRK flux – cell-based, HEK293 alpha2C/GIRK1/2, thallium flux, primary screen (AID 624;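 active = fluorescence slope after compound addition differing from the mean of all screened samples at 99.7% confidence, in either direction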;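 also: slope of fluorescence ratio to pre-addition baseline per second over 15 to 24 s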). The conditions noted are these: thallium flux BTC fluorescence, at 10 µM, actives lie on both sides.
Sequence of Alpha-2C adrenergic receptor (Homo sapiens) (P18825 whole entry, looked up): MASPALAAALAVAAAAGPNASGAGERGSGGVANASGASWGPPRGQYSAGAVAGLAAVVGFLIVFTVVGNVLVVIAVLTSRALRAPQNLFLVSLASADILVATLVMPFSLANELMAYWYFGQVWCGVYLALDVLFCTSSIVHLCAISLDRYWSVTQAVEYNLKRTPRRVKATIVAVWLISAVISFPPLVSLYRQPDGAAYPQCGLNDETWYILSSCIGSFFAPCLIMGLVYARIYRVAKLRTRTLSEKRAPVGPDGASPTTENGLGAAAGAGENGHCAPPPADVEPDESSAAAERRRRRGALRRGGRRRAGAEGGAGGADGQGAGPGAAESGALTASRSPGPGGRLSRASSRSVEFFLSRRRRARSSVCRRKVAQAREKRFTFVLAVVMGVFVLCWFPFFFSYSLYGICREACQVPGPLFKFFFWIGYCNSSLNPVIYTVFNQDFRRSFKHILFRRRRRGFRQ
Assay [8] can be described thus: inhibitors of larval lipid processing in zebrafish, primary screen, whole organism, PED6 fluorescence, gall bladder and intestine (AID 686;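 active = a full or partial loss of lipid-probe fluorescence in the fish gall bladder, intestine or both, judged by eye; inactive = no fluorescence loss, or compound toxic to the fish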;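 also: larvae 5 to 7 days old with five fish per well; signal comes from phospholipase A2 cleavage of quenched PED6 carried via bile; overnight exposure to compound and PED6 before scoring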). The conditions noted are these: Zebrafish larvae PED6 lipid processing, fluorescence scoring; screened at 20 µM (by protocol).
The nature of assay [9]: loss of swimming-algae plug formation – whole organism, Chlamydomonas reinhardtii, WT vs cilia-less mutant, absorbance, 96-well, primary screen (AID 463189).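 Also: 0% = wild type cc124 cells in DMSO and 100% = ciliumless bld1 mutant cells.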 The following applies: Chlamydomonas reinhardtii gravitaxis, OD600 absorbance, 2 days; at 10 µM; stronger effect = higher value.
Assay [10] is described as follows: blockers of RIG-like receptor reporter activation – cell-based, Sendai virus stimulus, luciferase, 10K MLSCN set, TLR/RLR signaling modifier project, primary screen (AID 602276;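 active = inhibition at or above 50% at 10 µM; inactive = inhibition below 50%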;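 also: firefly luciferase from ISG56 promoter only with Renilla not read in this screen; 0% = Sendai virus plus DMSO and 100% = medium plus DMSO without virus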). The following applies: HEK293 RL24 IRF3 luciferase reporter, at 10 µM, stronger effect = higher value. On the technique in general: In a reporter assay the amount or activity of a reporter protein is the signal.

The nature of assay [11]: TLR3 IRF3 reporter activation blockers – cell-based, poly I:C stimulus, luciferase, 10K MLSCN set, primary screen (AID 602277;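 active = inhibition of the reporter signal at or above 50%; inactive = inhibition below 50%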). The following applies: HEK293-TLR3 RL24 IRF3 luciferase reporter, at 10 µM, stronger effect = higher value.
In assay [12] the target is Muscarinic acetylcholine receptor M4 (Homo sapiens) (UniProt P08173). Description: M4-linked GIRK flux change, two-sided – cell-based, HEK293 M4/GIRK, thallium flux, BTC-AM, M4 allosteric agonist project, primary screen (AID 625;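 active = fluorescence slope after compound addition differing from the mean of all tested samples at 99.7% confidence, mostly higher but some lower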;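 also: thallium influx through GIRK channels coupled to M4 in HEK293 cells with BTC-AM dye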). The conditions noted are these: at 10 µM, actives lie on both sides.
Sequence of Muscarinic acetylcholine receptor M4 (Homo sapiens) (P08173 whole entry, looked up): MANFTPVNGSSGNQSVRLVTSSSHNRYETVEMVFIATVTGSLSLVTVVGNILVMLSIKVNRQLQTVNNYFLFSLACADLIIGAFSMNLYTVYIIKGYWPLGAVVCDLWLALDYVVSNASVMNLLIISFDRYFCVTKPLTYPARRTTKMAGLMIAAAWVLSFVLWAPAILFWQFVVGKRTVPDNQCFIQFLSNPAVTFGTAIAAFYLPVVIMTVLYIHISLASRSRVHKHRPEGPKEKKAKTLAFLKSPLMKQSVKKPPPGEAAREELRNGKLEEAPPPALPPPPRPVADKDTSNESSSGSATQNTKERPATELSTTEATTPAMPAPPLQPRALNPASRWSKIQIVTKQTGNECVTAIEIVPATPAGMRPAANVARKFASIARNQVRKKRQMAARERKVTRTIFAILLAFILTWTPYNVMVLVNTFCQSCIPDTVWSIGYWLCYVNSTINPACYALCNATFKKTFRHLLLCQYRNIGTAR
The mark [13] stands for this setting: measured here: cell density z-score.
The mark [14] stands for this setting: measured here: nuclear c-Myc green intensity z-score.
[15] abbreviates: measured here: nuclear pErk red intensity z-score, stronger effect = higher value.

Values joined by “and” are separate entries in the source; they are usually repeats but may differ in a detail not shown here. Identical values can stand only once. Active and inactive are the calls of the source.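 The calls were made as follows, unless noted: active = inhibition at or above 50% relative to wild type and mutant plate controls; inactive = inhibition below 50%.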

Sequence of Voltage-gated potassium channel subunit beta-2 (Rattus norvegicus) (P62483 whole entry, looked up): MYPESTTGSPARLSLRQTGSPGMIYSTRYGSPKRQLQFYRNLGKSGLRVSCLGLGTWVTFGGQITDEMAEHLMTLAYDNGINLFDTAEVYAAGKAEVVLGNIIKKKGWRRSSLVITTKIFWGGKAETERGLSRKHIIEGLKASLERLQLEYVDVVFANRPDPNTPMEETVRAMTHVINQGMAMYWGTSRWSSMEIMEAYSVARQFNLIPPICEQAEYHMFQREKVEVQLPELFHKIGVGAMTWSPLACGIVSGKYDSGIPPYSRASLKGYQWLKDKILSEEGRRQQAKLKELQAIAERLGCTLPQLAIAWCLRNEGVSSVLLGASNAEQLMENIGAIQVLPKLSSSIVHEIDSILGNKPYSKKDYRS

In the case of `NS(=O)(=O)c1cc2c(cc1Cl)NCNS2(=O)=O`, the inhibition of aggregation in assay [1] is -4.8% (inactive). Moreover, the nuclei count in [1] worked out at 107%; in assay [2], 102%. Also, the inhibition (usually the drop in the measured response relative to a control, in per cent) in [2] is -46.3% (inactive); in assay [4], -0.493% (inactive); in [9] it was 0.566% (inactive) and -18.6% (inactive); in assay [10], 15.2% (inactive); in assay [11] it was 40.7% (inactive). Moreover, the z-score in assay [3] (setting [13]) is -0.71; in [3] (setting [14]), -0.153; in assay [3] (setting [15]), -1.04. Also, the fluorescence slope in assay [5] was -0.428 (inactive). The NADPH fluorescence slope in assay [6] was 1.8e-05 (inactive). The slope in assay [7] was 0.00467 (inactive). The result in assay [8] was inactive.
For the compound `Cc1cccc(N2CN=c3s/c(=C\c4ccncc4)c(=O)n3C2)c1`, the inhibition of aggregation in [1] is 13.2% (inactive). The nuclei count in assay [1] turned out to be 99.6%; in [2] it was 121%. The inhibition in assay [2] is -56.6% (inactive); in assay [4] it was -10.5% (inactive); in assay [9], 22.1% (inactive); in assay [10], 10.3% (inactive); in assay [11] it was -3.47% (inactive). The z-score in assay [3] (setting [13]) was -0.505; in assay [3] (setting [14]) it was -1.69; in assay [3] (setting [15]), 1.18. Further, in assay [5], the fluorescence slope is -0.334 (inactive). Besides, the NADPH fluorescence slope in [6] was 5.8e-06 (inactive). Also, the slope in assay [7] is 0.00412 (inactive). For the same compound, in assay [8], the result was inactive.
With `COc1cc2nc(N3CCN(C(=O)C4COc5ccccc5O4)CC3)nc(N)c2cc1OC` (stereo not given), the inhibition of aggregation in [1] was -4.2% (inactive). In addition, the nuclei count in [1] came out at 100%; in assay [2] it was 123%. Also, the inhibition in assay [2] is -103% (inactive); in [4], -0.493% (inactive); in assay [9], -6.99% (inactive) and 1.78% (inactive); in assay [10], 5.11% (inactive); in assay [11], 24.7% (inactive). The z-score is 0.0825 in [3] (setting [13]), -0.753 in assay [3] (setting [14]) and -0.892 in [3] (setting [15]). In addition, in assay [5], the fluorescence slope was -0.435 (inactive). Also, the NADPH fluorescence slope in [6] was -3.3e-05 (inactive). In addition, the slope in assay [7] is 0.00431 (inactive). Further, the call in assay [8] was inactive.
Regarding `C[C@]12C=CC(=O)C=C1CC[C@H]1[C@@H]3C[C@@H](O)[C@](O)(C(=O)CO)[C@@]3(C)C[C@H](O)[C@@]12F`, in [1], the inhibition of aggregation is 23.7% (inactive). The nuclei count in assay [1] turned out to be 50.2%; in assay [2], 117%. Moreover, the inhibition is -61.6% (inactive) in assay [2]; 15.3% (inactive) in assay [4]; 6.05% (inactive) and 21.3% (inactive) in assay [9]; 13.3% (inactive) in assay [10]; 37.9% (inactive) in [11]. The results for the z-score in [3] (setting [13]), in assay [3] (setting [14]) and in assay [3] (setting [15]) were -0.539, 1.04 and -0.0271, respectively. Besides, the fluorescence slope in assay [5] is -0.508 (inactive). In assay [6], the NADPH fluorescence slope is -6.2e-05 (inactive). Also, the slope in [7] was 0.0055 (inactive). The result in [8] was inactive.
Turning to `CCc1nc(N)nc(N)c1-c1ccc(Cl)cc1`, the inhibition of aggregation in assay [1] is -35.2% (inactive). Besides, the values for the nuclei count in assay [1] and in [2] were 76.3% and 108%, respectively. Further, the inhibition in assay [2] is -93.1% (inactive); in [4], 12.4% (inactive); in assay [9], 37.1% (inactive); in [10], 18.7% (inactive); in assay [11], -1.71% (inactive). Further, the z-score in assay [3] (setting [13]) is -1.21; in assay [3] (setting [14]), 2.44; in assay [3] (setting [15]), -0.22. The fluorescence slope in assay [5] is -0.503 (inactive). The NADPH fluorescence slope in assay [6] is 1.5e-05 (inactive). Moreover, in assay [7], the slope was 0.00459 (inactive). For the same compound, in [8], the outcome was inactive.
With `C1COC(NC(C2CC2)C2CC2)=N1`, in assay [1], the inhibition of aggregation was 19% (inactive). Moreover, the nuclei count was found to be 109% in [1] and 116% in assay [2]. In addition, the inhibition in assay [2] was -91.3% (inactive); in [4] it was 25.7% (inactive); in assay [9] it was 2.12% (inactive) and 18.6% (inactive); in assay [10], -6% (inactive); in assay [11], 20.5% (inactive). Besides, the z-score in assay [3] (setting [13]) is -0.996; in assay [3] (setting [14]) it was 0.285; in assay [3] (setting [15]), -0.338. Also, the fluorescence slope in assay [5] was -0.468 (inactive). The NADPH fluorescence slope in assay [6] was -4.8e-05 (inactive). Also, the slope in assay [7] was 0.00489 (inactive).
For the compound `NS(=O)(=O)c1cc2c(cc1C(F)(F)F)NCNS2(=O)=O`, the inhibition of aggregation in assay [1] is 0% (inactive). Further, the nuclei count is 106% in [1] and 114% in assay [2]. Besides, the inhibition was -96.4% (inactive) in assay [2]; 3.45% (inactive) in [4]; -11.3% (inactive) in [9]; 5.25% (inactive) in assay [10]; 24.3% (inactive) in assay [11]. Moreover, the z-score was -1.02 in [3] (setting [13]), 0.57 in assay [3] (setting [14]) and -0.708 in assay [3] (setting [15]). In assay [5], the fluorescence slope was -0.444 (inactive). Further, in assay [6], the NADPH fluorescence slope was -4.4e-05 (inactive). Besides, the slope in [7] is 0.00463 (inactive). For the same compound, in assay [8], the outcome was inactive.
Regarding `O=c1[nH]c(=O)n([C@H]2C[C@H](O)[C@@H](CO)O2)cc1F`, in assay [1], the inhibition of aggregation was -11.9% (inactive). For the same compound, the values for the nuclei count in [1] and in assay [2] were 10.3% and 116%, respectively. For the same compound, the inhibition is -47% (inactive) in assay [2]; 3.59% (inactive) in assay [4]; -13.9% (inactive) in assay [9]; -38.5% (inactive) in [10]; 15.4% (inactive) in [11]. The z-score in assay [3] (setting [13]) is 0.0804; in assay [3] (setting [14]) it was 0.765; in assay [3] (setting [15]), -0.71. Besides, in [5], the fluorescence slope is -0.533 (inactive). Besides, the NADPH fluorescence slope in assay [6] was -5.3e-05 (inactive). In addition, the slope in assay [7] was 0.00542 (inactive). Moreover, the result in [8] was inactive.
Turning to `COc1cc(NS(=O)(=O)c2ccc(N)cc2)ncn1`, in assay [1], the inhibition of aggregation was 15.6% (inactive). Also, the nuclei count in [1] was 100%; in assay [2] it was 109% and 156%. In addition, the inhibition in assay [2] was -87.8% (inactive) and -123% (inactive); in assay [4], 12.4% (inactive) and -1.98% (inactive); in assay [9], 15.5% (inactive) and 12.3% (inactive); in assay [10], 6.56% (inactive); in assay [11], 32.2% (inactive). The z-score is -0.758 and -0.797 in assay [3] (setting [13]); -0.381 and 0.601 in assay [3] (setting [14]); 1.83 and 0.0867 in assay [3] (setting [15]). The fluorescence slope in assay [5] was -0.448 (inactive) and -0.477 (inactive); in [12] it was 0.00587 (inactive). Further, the NADPH fluorescence slope in [6] is -8.5e-05 (inactive) and -7.6e-05 (inactive). For the same compound, in assay [7], the slope is 0.00452 (inactive). Further, the result in [8] was inactive.
Regarding `Cc1cccc(CN2CCN(C(c3ccccc3)c3ccc(Cl)cc3)CC2)c1` (stereo not given), the inhibition of aggregation in assay [1] was -13.4% (inactive). Besides, the nuclei count in [1] came out at 103%; in assay [2] it was 122%. In addition, the inhibition in assay [2] is -28.5% (inactive); in assay [4], 1.48% (inactive); in assay [9], -15.7% (inactive); in [10] it was 6.06% (inactive); in assay [11], 30.8% (inactive). Besides, the z-score in assay [3] (setting [13]) was -0.832; in assay [3] (setting [14]) it was -0.304; in assay [3] (setting [15]) it was -0.398. In assay [5], the fluorescence slope was -0.508 (inactive). In addition, the NADPH fluorescence slope in assay [6] was -3.3e-06 (inactive). In addition, the slope in [7] is 0.00615 (inactive). Further, in [8], the outcome was inactive.
On to `CCc1oc2ccccc2c1C(=O)c1cc(Br)c(O)c(Br)c1`, for which the inhibition of aggregation in assay [1] is -4.4% (inactive). The nuclei count turned out to be 98% in [1] and 132% in assay [2]. The inhibition in assay [2] was -113% (inactive); in assay [4], 17.3% (inactive); in assay [9], 129% (active); in assay [10], 18.5% (inactive); in assay [11] it was 30.1% (inactive). Also, the z-score in assay [3] (setting [13]) amounted to 0.0952; in assay [3] (setting [14]) it was 0.368; in assay [3] (setting [15]), 0.987. The fluorescence slope in assay [5] is -0.429 (inactive). The NADPH fluorescence slope in assay [6] was 3.1e-06 (inactive). Also, the slope in [7] is 0.00421 (inactive). In addition, the outcome in [8] is “inactive; toxic”.
